Test results reported in PubChem BioAssay (NCATS).
Where “and” joins values, the source holds several entries; their conditions need not be identical. Equal values may be shown once. Inconclusive results are not listed. Entries that show only a call come without a potency. A structure can be active in one record and inactive in another. Calls of active or inactive are those of the source. Unless noted, the call rests on the fitted dose curve; in most records, active means well fitted curve in the direction sought with a large enough effect; inconclusive means small, poorly fitted or top-dose-only effect, or another doubt; inactive means no such curve, though single readings can be large; an effect the other way counts as inactive or inconclusive. Non-standard residues stand in square brackets, D forms with d. Residues, ends and D or L forms follow the SMILES beside them. Peptide text beside a SMILES is read from it. Orn = NCCC[C@H](N)C(=O)O

Columns and labels:
[1] = molecular target: Voltage-gated inwardly rectifying potassium channel KCNH2 (Homo sapiens) (UniProt Q12809); assay: qHTS Assay for Small Molecule Inhibitors of the Human hERG Channel Activity (AID 588834);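 further: lower thallium flux fluorescence means stronger hERG block; nearly all actives have a fitted effect of over 50% in size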
Sequence of Voltage-gated inwardly rectifying potassium channel KCNH2 (Homo sapiens) (Q12809 whole entry, looked up): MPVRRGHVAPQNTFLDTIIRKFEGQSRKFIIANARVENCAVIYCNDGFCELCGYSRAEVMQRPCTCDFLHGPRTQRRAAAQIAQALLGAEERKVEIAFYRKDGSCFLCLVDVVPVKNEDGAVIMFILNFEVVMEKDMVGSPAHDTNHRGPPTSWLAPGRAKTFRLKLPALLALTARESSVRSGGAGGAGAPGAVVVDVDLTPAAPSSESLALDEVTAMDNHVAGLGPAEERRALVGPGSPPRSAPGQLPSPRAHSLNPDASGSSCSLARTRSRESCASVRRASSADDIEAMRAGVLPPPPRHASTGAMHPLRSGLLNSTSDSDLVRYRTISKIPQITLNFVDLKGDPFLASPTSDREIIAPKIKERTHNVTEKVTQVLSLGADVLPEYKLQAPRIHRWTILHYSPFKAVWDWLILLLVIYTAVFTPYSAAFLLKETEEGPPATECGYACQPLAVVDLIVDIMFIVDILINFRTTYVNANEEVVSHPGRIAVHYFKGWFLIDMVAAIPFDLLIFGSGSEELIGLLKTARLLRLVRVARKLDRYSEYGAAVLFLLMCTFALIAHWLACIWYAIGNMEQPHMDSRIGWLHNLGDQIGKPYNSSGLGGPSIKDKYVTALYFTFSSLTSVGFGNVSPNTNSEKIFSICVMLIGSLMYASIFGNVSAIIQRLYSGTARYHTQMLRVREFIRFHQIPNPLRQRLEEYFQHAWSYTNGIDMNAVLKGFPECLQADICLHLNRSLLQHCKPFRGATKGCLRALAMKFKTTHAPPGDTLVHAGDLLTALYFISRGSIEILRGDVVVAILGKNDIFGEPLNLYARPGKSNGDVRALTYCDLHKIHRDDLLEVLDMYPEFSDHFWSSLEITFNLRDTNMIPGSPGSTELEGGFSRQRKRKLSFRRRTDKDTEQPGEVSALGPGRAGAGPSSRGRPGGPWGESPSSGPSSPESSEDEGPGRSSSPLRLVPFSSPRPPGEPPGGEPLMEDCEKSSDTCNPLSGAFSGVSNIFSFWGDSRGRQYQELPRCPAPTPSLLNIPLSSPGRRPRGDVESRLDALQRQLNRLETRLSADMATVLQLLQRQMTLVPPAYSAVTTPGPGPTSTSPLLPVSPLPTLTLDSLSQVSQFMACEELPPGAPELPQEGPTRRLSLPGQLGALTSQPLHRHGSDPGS
Procedure, shortened: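 Cells were infected with hERG-BacMam virus for 4 hrs at room temperature, grown overnight, then seeded at 2000/well. After dye loading and roughly 10 min compound treatment, thallium influx was triggered and fluorescence recorded.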

[2] = molecular target: Luciferin 4-monooxygenase (Photinus pyralis) (UniProt P08659); assay: Biochemical firefly luciferase enzyme assay for NPC (AID 624030); further: nearly all actives have a fitted effect of over 70% in size
Sequence of Luciferin 4-monooxygenase (Photinus pyralis) (P08659 whole entry, looked up): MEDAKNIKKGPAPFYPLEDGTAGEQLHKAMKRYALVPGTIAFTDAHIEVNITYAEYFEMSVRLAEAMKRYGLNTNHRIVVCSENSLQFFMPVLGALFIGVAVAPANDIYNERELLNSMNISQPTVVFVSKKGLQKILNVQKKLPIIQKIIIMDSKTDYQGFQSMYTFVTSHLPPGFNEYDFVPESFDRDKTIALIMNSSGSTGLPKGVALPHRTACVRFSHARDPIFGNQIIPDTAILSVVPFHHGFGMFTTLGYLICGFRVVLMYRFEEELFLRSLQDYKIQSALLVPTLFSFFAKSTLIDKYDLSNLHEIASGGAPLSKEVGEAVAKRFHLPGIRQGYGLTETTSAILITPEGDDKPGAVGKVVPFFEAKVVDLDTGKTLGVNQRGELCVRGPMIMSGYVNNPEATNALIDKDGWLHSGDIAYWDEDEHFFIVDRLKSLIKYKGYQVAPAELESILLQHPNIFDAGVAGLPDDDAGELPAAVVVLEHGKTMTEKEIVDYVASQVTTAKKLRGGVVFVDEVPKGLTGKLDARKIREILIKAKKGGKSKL
Procedure, shortened: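 Counter-screen for direct inhibition of the luciferase enzyme by approved-drug library compounds, run at 10 nM enzyme in 50 mM Tris acetate (final). Luminescence was read within 5 min of enzyme-buffer addition and normalized to PTC124 versus DMSO (0%).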

[3] = S16 Schwann cell viability assay (CellTiter-Glo assay) (AID 624031); further: nearly all actives have a fitted effect of over 70% in size
Procedure, shortened: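 Counter-screen for cytotoxicity: parental S16 rat Schwann cells lacking the PMP22 reporters, treated 24 h with compound, viability from cellular ATP by CellTiter-Glo luminescence, normalized to DMSO (0%) and no-cell wells.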

[4] = S16 Schwann cell PMP22 intronic element firefly luciferase assay (AID 624032); further: nearly all actives have a fitted effect of over 30% in size
Procedure, shortened: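 Rat S16 Schwann cells stably carrying a PMP22 intronic element-driven Fluc reporter were seeded overnight, then exposed to compounds for 24 h at 37 °C. Luminescence was normalized to PTC124 (positive control) and DMSO (0% activity).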

[5] = S16 Schwann cell PMP22 intronic element beta-lactamase assay (AID 624044; calls by dose curve; further: nearly all actives have a fitted effect of over 15% in size)
Procedure, shortened: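 Beta-lactamase reporter under a PMP22 intronic regulatory element in stable S16 rat Schwann cells; 24 h compound exposure. 460 nm blue signal normalized between DMSO (0%) and potassium clavulanate, with 535 nm FRET tracking viability; curves classed by r2 and response.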

[6] = molecular target: Glutaminase kidney isoform, mitochondrial (Homo sapiens) (UniProt O94925); assay: qHTS for Inhibitors of Glutaminase (GLS): LOPAC Validation (AID 624146); settings: glutaminase enzyme activity inhibition; further: nearly all actives have a fitted effect of over 60% in size
Sequence of Glutaminase kidney isoform, mitochondrial (Homo sapiens) (O94925 whole entry, looked up, canonical isoform): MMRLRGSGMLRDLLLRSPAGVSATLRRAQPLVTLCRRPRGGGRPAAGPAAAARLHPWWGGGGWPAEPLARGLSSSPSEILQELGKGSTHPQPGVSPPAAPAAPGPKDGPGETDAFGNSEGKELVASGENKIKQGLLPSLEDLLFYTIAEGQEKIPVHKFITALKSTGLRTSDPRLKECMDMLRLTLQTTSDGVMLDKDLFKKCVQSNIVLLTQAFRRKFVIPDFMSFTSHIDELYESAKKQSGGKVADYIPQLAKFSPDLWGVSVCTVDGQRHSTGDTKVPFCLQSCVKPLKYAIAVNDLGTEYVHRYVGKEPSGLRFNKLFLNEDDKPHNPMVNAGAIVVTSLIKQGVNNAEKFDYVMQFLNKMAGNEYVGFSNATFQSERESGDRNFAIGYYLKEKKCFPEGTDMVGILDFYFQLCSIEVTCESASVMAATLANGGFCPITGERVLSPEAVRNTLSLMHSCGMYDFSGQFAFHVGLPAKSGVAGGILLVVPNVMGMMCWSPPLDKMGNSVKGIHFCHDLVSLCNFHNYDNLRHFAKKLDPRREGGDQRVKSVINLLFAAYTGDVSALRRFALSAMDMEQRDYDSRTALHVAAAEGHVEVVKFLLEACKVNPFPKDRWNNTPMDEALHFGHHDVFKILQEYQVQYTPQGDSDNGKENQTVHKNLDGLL
Source text: Glutaminase (GLS) catalyzes the hydrolysis of glutamine into glutamate and ammonia. It plays a critical role in glutaminolysis, which is an important energy source for proliferating cells. It was shown that c-Myc, an oncogenic transcription factor known to regulate microRNAs and to stimulate cell proliferation, increases glutamine metabolism by stimulating the expression of GLS via direct suppression of miR23a and miR23b.
GLS is also thought to play a pathogenic role on HAD using a human HIV-1 infected macrophage system. […] GLS inhibition limits glutamate release and provides neuroprotection against HIV-1 infected macrophages.
The overall goal of this project is to identify small molecule inhibitors of GLS through quantitative high throughput screening (qHTS) of the MLSMR. A validated potent and selective inhibitor can be used as a tool molecule to further study the pharmacology of its target as well as explore its potential therapeutic application in cancer and inflammatory neurological disorders, such as HIV1-associated dementia (HAD) and multiple sclerosis.
NIH Chemical Genomics Center [NCGC] […]
Three 3 uL of hKGA is dispensed into black well 1536-well plates in 45 mM KH2PO4 (pH 8.2), 0.02% Tween-20. […] Plate is centrifuged for 25 sec before an initial fluorescence read is obtained on the ViewLux, after 30 min of RT incubation, the final read is taken on the ViewLux.
Potency means the concentration at half of the fitted maximal effect.

Structure (SMILES)	Potency [1]	Potency [2]	Potency [3]	Potency [4]	Potency [5]	Potency [6]
C[C@]12O[C@H](C[C@]1(O)CO)n1c3ccccc3c3c4c(c5c6ccccc6n2c5c31)CNC4=O	inactive	inactive	10.2 µM (active)			
Nc1c(Br)cc(Br)cc1CNC1CCC(O)CC1 (stereo not drawn)	inactive	inactive	inactive	inactive	inactive	
CC[N+](C)(C)Cc1ccccc1Br	inactive	inactive	inactive		inactive	
NC(=O)c1ncn(C2OC(CO)C(O)C2O)n1 (stereo not drawn)	inactive	inactive	inactive		inactive	
COc1cc(-c2ccc(-[n+]3nc(-c4ccccc4)nn3-c3ccc([N+](=O)[O-])cc3)c(OC)c2)ccc1-[n+]1nc(-c2ccccc2)nn1-c1ccc([N+](=O)[O-])cc1	inactive	inactive				
CC[C@@H](C(=O)[C@@H](C)[C@@H](O)[C@H](C)CCc1ccc(C)c(O)c1C(=O)O)[C@H]1O[C@](CC)([C@H]2CC[C@](O)(CC)[C@H](C)O2)C[C@@H]1C	inactive					
CCCC(=O)Nc1ncnc2c1ncn2C1OC2COP(=O)(O)OC2C1OC(=O)CCC (stereo not drawn)	inactive	inactive	inactive	5.73 µM (active)	inactive	
C[C@@H]1CCC2[C@@H](C)[C@@H](O)O[C@@H]3O[C@@]4(C)CC[C@@H]1[C@@]23OO4 (stereo partly drawn)	inactive	inactive	inactive		inactive	
CCOc1ccc(N=Nc2ccc(N)cc2N)cc1	inactive	0.203 µM (active)				
O=C1C(=O)c2ncccc2-c2cccnc21	inactive	inactive				
CC1=C(/C=C/C(C)=C/C=C/C(C)=C/C=C/C=C(C)/C=C/C=C(C)/C=C/C2=C(C)C(=O)CCC2(C)C)C(C)(C)CCC1=O	inactive	inactive	inactive	inactive	inactive	
Cc1c(C)c2c(c(C)c1O)CC[C@@](C)(CCC[C@@H](C)CCC[C@@H](C)CCCC(C)C)O2	inactive	inactive	inactive		inactive	
COc1ccc2c3c1O[C@H]1C[C@@H](O)C=C[C@@]31CCN(C)C2	inactive	inactive	inactive		inactive	
COC(=O)C1=C(C#N)NC(C)=C(C(=O)OC(C)C)C1c1cccc([N+](=O)[O-])c1 (stereo not drawn)	inactive	inactive	inactive			
CN1Cc2c(N)cccc2C(c2ccccc2)C1 (stereo not drawn)	inactive and 12.6 µM (active)	inactive	inactive	inactive	inactive	12.6 µM (active)
CCCCC(=O)O[C@]1(C(=O)CO)[C@H](C)C[C@H]2[C@@H]3CCC4=CC(=O)C=C[C@]4(C)[C@@]3(F)[C@@H](O)C[C@@]21C	inactive	inactive	inactive		inactive	
NC1C2CN(c3nc4c(cc3F)c(=O)c(C(=O)O)cn4-c3ccc(F)cc3F)CC12 (stereo not drawn)	inactive	inactive	inactive		inactive	
C[C@]12CCC(=O)C=C1CC[C@@H]1[C@@H]2[C@@H](O)C[C@@]2(C)[C@H]1CC[C@]2(O)C(=O)COP(=O)(O)O	inactive	inactive	inactive			
Cc1cn([C@H]2C[C@H](O)[C@@H](CO)O2)c(=O)[nH]c1=O	inactive	inactive	inactive			

Structure (SMILES)	Potency [1]	Potency [2]	Potency [3]	Potency [4]	Potency [5]	Potency [6]
CC(C(=O)O)c1ccc(N2Cc3ccccc3C2=O)cc1 (stereo not drawn)	inactive	0.181 µM (active)	inactive		inactive	
CC(C)(C)C(=O)OCOC(=O)[C@@H]1N2C(=O)[C@@H](N=CN3CCCCCC3)[C@H]2SC1(C)C	inactive	inactive	inactive		inactive	
CCNC(=O)[C@@H]1CCCN1C(=O)[C@H](CCCN=C(N)N)NC(=O)[C@H](CC(C)C)NC(=O)[C@@H](Cc1c[nH]c2ccccc12)NC(=O)[C@H](Cc1ccc(O)cc1)NC(=O)[C@H](CO)NC(=O)[C@H](Cc1c[nH]c2ccccc12)NC(=O)[C@H](Cc1cnc[nH]1)NC(=O)[C@@H]1CCC(=O)N1	2.51 µM (active)	inactive	6.42 µM (active)	4.55 µM (active)	22.4 µM (active)	
C=C1C(=CC=C2CCC[C@@]3(C)[C@@H]2CC[C@H]3[C@H](C)CCCC(C)C)C[C@@H](O)C[C@@H]1O	inactive					
COC(=O)CCC(=O)CN	inactive	inactive	inactive			
COC(=O)[C@H]1[C@H]2C[C@@H]3c4[nH]c5ccccc5c4CCN3C[C@H]2C[C@@H](OC(=O)c2cc(OC)c(OC)c(OC)c2)[C@@H]1OC	0.355 µM (active)	inactive	5.1 µM (active)	0.907 µM (active)	3.98 µM (active)	
CC(=O)N[C@@H](CC(=O)O)C(=O)N[C@@H](CCC(=O)O)C(=O)O (Ac-Asp-Glu-OH)	inactive	inactive	inactive		inactive	
CCCCCCOc1ccc(C(=N)N(CCCC)CCCC)c2ccccc12	2.24 µM (active)	inactive	16.1 µM (active)	22.8 µM (active)		
C#CCOc1ccc2c(C)cc(=O)oc2c1	inactive	inactive	inactive		inactive	
CC(=O)Oc1c(C)cc(OCC(O)CNC(C)C)c(C)c1C (stereo not drawn)	inactive	inactive	inactive	inactive	inactive	
COC(F)(F)C(Cl)Cl	inactive	inactive	inactive		inactive	
O=C1CSC2(CCN(CCCN3c4ccccc4Sc4ccc(Cl)cc43)CC2)N1	7.08 µM (active)	inactive	32.2 µM (active)	32.2 µM (active)	inactive	
CCCCCCCCCCCCCCCC(=O)OCC(COC(=O)CCCCCCCCCCCCCCC)OC(=O)CCCCCCCCCCCCCCC	inactive	inactive	inactive	inactive	inactive	
Cc1cc(C(=O)NNCc2ccccc2)no1	inactive	inactive	inactive	inactive	inactive	
CCCCCCCCCCCC[n+]1ccc2ccccc2c1	3.16 µM (active)	inactive	16.1 µM (active)		19.9 µM (active)	
CC(C)C[C@@H]1NC(=O)[C@H](CCCN)NC(=O)[C@H](C(C)C)NC(=O)[C@@H]2CCCN2C(=O)[C@@H](Cc2ccccc2)NC(=O)[C@H](CC(C)C)NC(=O)[C@H](CCCN)NC(=O)[C@H](C(C)C)NC(=O)[C@@H]2CCCN2C(=O)[C@@H](Cc2ccccc2)NC1=O (cyclo(V[Orn]L[dF]PV[Orn]L[dF]P))	inactive					
CC[C@H]1OC(=O)C[C@@H](O)[C@H](C)[C@@H](O[C@@H]2O[C@H](C)[C@@H](O)[C@H](N(C)C)[C@H]2O)[C@@H](CCN2C[C@H](C)C[C@H](C)C2)C[C@@H](C)C(=O)/C=C/C(C)=C/[C@@H]1CO[C@@H]1O[C@H](C)[C@@H](O)[C@@H](OC)[C@H]1OC	inactive					
COc1cc([C@@H]2c3cc4c(cc3[C@@H](O[C@@H]3O[C@@H]5CO[C@@H](C)O[C@H]5[C@H](O)[C@H]3O)[C@H]3COC(=O)[C@H]23)OCO4)cc(OC)c1O	inactive					
